# Compounds with a hit are over-represented: about 7.9% of the library has one in this group of screens.
# KB-3-1 tox = KB-3-1 parental cell cytotoxicity. AID 1347075. KB-3-1 viability, CellTiter-Glo ATP luminescence, 72 h. Potency, µM (highest dose often 46.1 µM), most hits filed as cytotoxic. 400,000 tested, 1.4% active; also: % is scaled to controls: 0 for no effect and ±100 for the full control effect; nearly all actives have a fitted effect of over 60% in size
#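 Screening of KB-3-1 cells (DMEM, 10% FBS, phenol-red free) ran from lowest to highest compound concentration; after 72 h at 37 °C viability was read luminescently and curves fitted.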
# HT1080 IDH1KD tx = kills HT-1080 cells with IDH1 knockdown. HT-1080 IDH1 knockdown viability, ATP luminescence, 48 h. Potency, µM (top dose mostly 46.1 µM), inactives show at the top dose activity, negative = toxicity, hits mostly cytotoxic. 360,000 tested, 2% active;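 also: 0% = DMSO wells and -100% = cell-free medium wells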
#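 After a 2 h attachment period, IDH1KD HT-1080 cells took pin-transferred compound for 48 h at 37 °C; ATP-based luminescence after 10 min room-temperature reagent incubation reported viability.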
# MCF10A rerep = DNA re-replication induction in MCF 10a cells | AID 624296 | Potency, µM (doses to about 46.1 µM), for inactives: at the top dose activity, positive = re-replication, most hits filed as activators | 350,000 tested, 2.9% active | MCF 10A DNA re-replication, Hoechst nuclear intensity, 48 h; also: % of control where 0% means no effect; nearly all actives have a fitted effect of over 50% in size
# KB-V1 cytotox = kills drug-selected multidrug resistant KB-V1 cells | 400,000 tested, 3.4% active | KB-V1 MDR cells viability, CellTiter-Glo, 72 h | Potency, µM (top dose mostly 46.1 µM), usual class: cytotoxic; also: % is scaled to controls: 0 for no effect and ±100 for the full control effect; nearly all actives have a fitted effect of over 60% in size
#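 Following 72 h at 37 degrees C with compound, KB-V1 cell viability was read by CellTiter-Glo luminescence, medium being phenol-red-free DMEM plus 10% FBS; concentration-response parameters came from normalized, curve-fitted qHTS data.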
# HT1080-NT tox = kills 2HG-producing HT-1080-NT fibrosarcoma cells; HT-1080-NT fibrosarcoma viability, CellTiter-Glo ATP luminescence, 48 h; Potency, µM (top dose mostly 46.1 µM), inactives show at the highest dose activity, negative = less viability, usual class: cytotoxic; 360,000 tested, 1.6% active; AID 686970;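 also: NT is the 2HG producing partner of a matched IDH1 knockdown line; 0% = DMSO-treated cells and -100% = media-only wells without cells; nearly all actives have a fitted effect of over 55% in size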
#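 Viability of the 2HG-overproducing fibrosarcoma line after 48 hours of compound exposure at 37 degrees C was determined by luminescence with CellTiter-Glo, and concentration-effect curves were then fitted and categorized.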
# SW480 rereplic = inducers of DNA re-replication in SW480 colon cancer cells; SW480 DNA re-replication, Hoechst DNA content imaging, 48 h; Potency, µM (titrated, usually from 46.1 µM), for inactives: top-dose re-replication activation, most hits filed as activators; 340,000 tested, 1.8% active; also: % of control where 0% means no effect; nearly all actives have a fitted effect of over 55% in size
#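 250 cells/well; 23 nL cpd via pin tool; 48 hr, 37 C, 5% CO2; Hoechst 40 min; imager read of total nuclear intensity, ex 405/em 500-530 nm.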
# * marks the source's active call; other numbers are inactive results; i = inactive; ? = inconclusive; nt = no result given; [ ] = dose if it differs, or a comment. Calls follow the shape of the dose curve; as a rule, active = well fitted curve in the direction sought with a large enough effect; inconclusive = small, poorly fitted or top-dose-only effect, or another doubt; inactive = no such curve, though single readings can be large; an effect the other way counts as inactive or inconclusive. Potency is read from the fitted curve at half-maximal effect.
SMILES,KB-3-1 tox,HT1080 IDH1KD tx,MCF10A rerep,KB-V1 cytotox,HT1080-NT tox,SW480 rereplic
CCCCCCCCCS(=O)(=O)N/N=C/c1cccc([N+](=O)[O-])c1,i,?,15µM*,i,7%[9.24 µM],0%
Cc1cccc(-c2oc3ccc(-c4ccc5c(c4)OCO5)cc3c2/C=C/c2ccc(N)cc2)c1,i,0%,?,?,?,16µM*
NC(=O)C1CCN(c2ncc(-c3ccc4c(c3)OC(F)(F)O4)s2)CC1,i,nt,nt,i,nt,nt
CCCCNC(=O)C1CCN(c2nc(OC)nc(OC)n2)CC1,i,10%,5%,21µM*,25%,-1%
O=C(CN1c2ccccc2Sc2ccccc21)NNC(=S)Nc1ccc(Cl)cc1,i,?,?,i,?,-14%
COc1ccc(-c2cc3ccccc3oc2=O)cc1NC(=O)c1ccc([N+](=O)[O-])o1,?,?,7.3µM*,?,-11%,9.2µM*
COc1ccc(Br)cc1C1=CC(=O)C[C@H](c2ccc(F)cc2)C1,i,-23%,nt,16µM*,-17%,nt
CCCCn1nc(C(=O)Nc2ccccc2N2CCCC2)c2ccccc2c1=O,i,-1%,?,3.7µM*,2%,-1%
O=C(NNc1nc2ccc(F)cc2s1)c1cccc(F)c1,?,15µM*,19%,i,?,185%
COc1ccc(C2Nc3cc(OC)ccc3-n3cccc32)cc1 (centres undefined),i,-22%,16µM*,?,-16%,21µM*
CCCCNc1nc2c(c(=O)n(Cc3ccc(Cl)c(Cl)c3)c(=O)n2C)n1C,i,nt,nt,?,nt,nt
COc1ccc(S(=O)(=O)Cc2ccc(C(=O)N3CCN(c4cc(C)ccc4C)CC3)o2)cc1,i,1%,?,?,-10%,3%
CCOC(=O)/C=c1/s/c(=C\c2c(OC)ccc3ccccc23)c(=O)n1CC(=O)NCC1CCCO1 (centres undefined),?,?,?,4.6µM*,16µM*,15µM*
CCCCn1nc(NC(=O)c2cccs2)c2cc3cc(OC)ccc3nc21,i,?,?,?,?,12µM*
COc1ccc(-c2c[n+](CC(=O)OC3CC(C)CCC3C(C)C)c3n2CCC3)cc1 (centres undefined),i,21µM*,0.82µM*,i,18µM*,-32%
CCn1c(=O)c(C(=O)NNC(=O)c2ccccc2Cl)c(O)c2ccccc21,i,-22%,0%,?,?,-6%
COc1cc(OC)c(NC(=O)Nc2c(C)n(C)n(-c3ccccc3)c2=O)cc1Cl,i,nt,nt,i,nt,nt
O=S(=O)(Nc1ccc2c(c1)nc1n2CCN(Cc2ccccc2)C1)c1ccccc1,?,-23%,26%,2.6µM*,-10%,7%
CC(=O)c1cccc(NC(=O)C(CC(C)C)NS(=O)(=O)c2ccc3c(c2)CCN3C(C)=O)c1 (centres undefined),?,nt,nt,i,nt,nt
Cc1cccc(N2CCN(c3nc4ccccc4c4nc(-c5ccccc5)nn34)CC2)c1C,i,nt,nt,?,nt,nt
CN(Cc1ccccc1)C(=O)[C@@H]1CCCN1C(=O)[C@@H]1CCCN1C(=O)c1cccc2ccccc12,i,6%,nt,i,13%,nt
Cc1cc(C)nc(N2CCCC(C(=O)NCc3cccs3)C2)n1 (centres undefined),i,3%,-10%,16µM*,8%,-9%
CCCCNC(=O)[C@@H]1CC=C[C@@H]2CCN(C3CCCCC3)C(=O)[C@@H]21,i,nt,nt,?,nt,nt
N#Cc1ccc(Cl)cc1NC(=O)CN1C(=O)C(=O)N(CCC2=CCCCC2)C1=O,i,-6%,nt,i,0%,nt
Cc1ccc(C(C)NC(=O)CSc2ccc(S(=O)(=O)N3CCOCC3)cn2)cc1C (centres undefined),i,-4%,14%,18µM*,-2%,3%
SMILES,KB-3-1 tox,HT1080 IDH1KD tx,MCF10A rerep,KB-V1 cytotox,HT1080-NT tox,SW480 rereplic
COC(=O)c1nn(-c2ccc(OC)cc2)c(=O)cc1O,i,0%,-1%,i,2%,9%
CCn1cc([N+](=O)[O-])c(C(=O)Nc2nc(-c3ccc(C)c(C)c3)c(C)s2)n1,i,10µM*,8.2µM*,i,?,?
CCOC(=O)NNc1ccccc1,i,3.7µM*,14%,i,4.1µM*,-19%
COCCN(Cc1cc2ccc(C)c(C)c2nc1Cl)C(=O)N1CCOCC1,i,21%,0%,i,0%,-6%
COc1ccc(C(=O)/C=C2/C(=O)Nc3ccccc32)cc1OC,i,-10%,8.2µM*,i,-9%,?
O=C(COC(=O)c1ccccc1)NC1CCCCCC1,i,-2%,-17%,i,-6%,-12%
O=C(NC(=S)Nc1ccccc1N1CCCCC1)c1ccco1,?,-8%,?,?,-2%,-2%
O=[N+]([O-])C1C(c2ccccc2)C12c1ccccc1-c1ccccc12 (centres undefined),?,6.5µM*,nt,5.2µM*,5.8µM*,nt
O=C(c1ccc(O)c(Br)c1)c1cc(Br)ccc1O,i,?,?,i,5.8µM*,4%
Cc1nc2c3cc(F)ccc3n(CCN3CCCCC3)c2s1,?,?,23µM*,i,21µM*,?
C/C=C/c1ccc(OCCCCOc2ccc(OC)cc2)c(OC)c1,i,11%,23%,i,12%,-13%
O=C(N/N=C/c1c[nH]c2ccccc12)c1cc(Br)ccc1O,i,-29%,1%,i,?,?
C/C(=N\Nc1nc(C)cc(-c2ccccc2)n1)c1ccc(O)cc1,i,-14%,0%,?,10µM*,?
CC1(C)CC2(CCCN(C(=S)Nc3ccccc3)C2)CCO1 (centres undefined),i,3%,-7%,i,1%,-5%
Cc1sc2ncn(CC(=O)Nc3ccc(C(F)(F)F)cc3)c(=O)c2c1S(=O)(=O)N1CCN(C)CC1,i,nt,nt,?,nt,nt
COc1cc(/C=C2\SC(=S)N(CCC(=O)N3CCCCC3)C2=O)cc(OC)c1OC,?,?,21µM*,?,-15%,?
Cc1ccc2nc(NCc3ccccc3)[nH]c2c1,5.2µM*,3.7µM*,?,5.8µM*,5.8µM*,5.2µM*
CCN(CC)C(=O)c1cccnc1,nt,nt,0%,nt,nt,-6%

# Screening data as filed in PubChem BioAssay.
